# Results: PubChem BioAssay (EPA / NIEHS)
# Results filed as inconclusive are left out. A structure can be active in one record and inactive in another. Activity calls are given as the source filed them. How the source made its calls, unless noted: active means hit-call score of the fitted dose curve at least 0.9, where 1 is the maximum; inconclusive means response in the unintended direction; inactive means score below 0.9.
# Experiments:
# [1] = system: Sodium/Iodide Symporter (NIS), SLC5A5 (gene 6528); assay: CPHEA_Stoker_NIS_Inhibition_RAIU: CPHEA's Radioactive Iodide Uptake (RAIU) Assay for Sodium/Iodide Symporter (NIS) Inhibition, Stoker and Laws Labs (AID 2283841)
# Summary of the method: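 Test chemicals, six concentrations from 0.001 to 100uM in 0.5% DMSO, were co-incubated with carrier-free 125I (final 329pM) on hNIS-HEK293T-EPA monolayers in pH 7.4 HEPES-buffered HBSS. Plates stood 2 hours at room temperature, then were washed cold and counted.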
# [2] = CPHEA_Stoker_NIS_Cytotoxicity: Cytotoxicity Assessment for CPHEA's Radioactive Iodide Uptake (RAIU) Assay for Sodium/Iodide Symporter (NIS) Inhibition, Stoker and Laws Labs (AID 2283897);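 on AC50: active means loss of ATP signal versus DMSO meaning cytotoxicity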
# Summary of the method: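 Viability in hNIS-HEK293T-EPA cells is scored as a drop in luciferase-detected ATP following 2-hour room-temperature exposure (0.001–100uM; triplicate wells, three cell passages), with DMSO as negative control.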
# [3] = target: human Thyroid hormone Receptor alpha (TRa), THRA (gene 7067) (UniProt P10827); assay: ATG_hTRa_XSP2: Attagene TRANS-FACTORIAL Multi-Species (XSP2) HepG2 Assay for human Thyroid hormone Receptor alpha (TRa) (AID 2283838)
# Summary of the method: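 HepG2 cells transiently transfected with multiplexed GAL4-UAS reporter units and exogenous NR-GAL4 chimeras; 24 h chemical exposure with 3 nM 6-alpha-fluorotestosterone and 1.5 nM norgestrel present. Reporter mRNA measured by RT-PCR, FAM labelling, HpaI digestion, capillary electrophoresis; gain-of-signal versus DMSO.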
# [4] = target: frog Thyroid hormone Receptor alpha (TRa), thra-a (gene 397942) (UniProt P15204); assay: ATG_frTRa_XSP2: Attagene TRANS-FACTORIAL Multi-Species (XSP2) HepG2 Assay for frog Thyroid hormone Receptor alpha (TRa) (AID 2283839);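 on AC50: AC50 reflects induction of frog TRa-driven reporter mRNA above DMSO baseline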
# Summary of the method: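 Reporter transcripts were measured by RT-PCR with capillary electrophoresis after 24 h dosing of HepG2 carrying transiently transfected multi-reporter units, including a chimeric frog TRa-GAL4 construct. Activity was taken as increase over DMSO vehicle.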
# [5] = target: human Thyroid hormone Receptor beta (TRb), THRB (gene 7068) (UniProt P10828); assay: ATG_hTRb_XSP2: Attagene TRANS-FACTORIAL Multi-Species (XSP2) HepG2 Assay for human Thyroid hormone Receptor beta (TRb) (AID 2283840);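 further: actives raise reporter mRNA so potency reflects agonist-like gain of signal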
# Summary of the method: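 Activity of exogenous human TRb–Gal4 fusion measured by reporter mRNA from RT-PCR and capillary electrophoresis, 24 h after dosing transfected HepG2. 6-alpha-fluorotestosterone (3 nM) and norgestrel (1.5 nM) present. Gain-of-signal fit relative to DMSO.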
# [6] = CEETOX_H295R_OHPREG_noMTC: CeeTox H295R High-throughput Steroidogenesis Assay for OH-Pregnenolone (OHPREG), maximum tolerated concentration (MTC) filtered results only (AID 2283912; active means hit-call score of the fitted dose curve at least 0.9, where 1 is the maximum; inactive means score below 0.9); settings: actives raise or lower the signal
# Summary of the method: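 Steroidogenesis in H295R cells (OECD 456, modified): after 48 h forskolin priming and 48 h chemical treatment, secreted 17alpha-hydroxypregnenolone is measured by HPLC-MS/MS. Activity is fitted in both directions against DMSO; concentrations are not filtered by MTT-based MTC.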
# [7] = CEETOX_H295R_OHPROG_noMTC: CeeTox H295R High-throughput Steroidogenesis Assay for OH-Progesterone (OHPROG), maximum tolerated concentration (MTC) filtered results only (AID 2283914; active means hit-call score of the fitted dose curve at least 0.9, where 1 is the maximum; inactive means score below 0.9); settings: actives raise or lower the signal
# Summary of the method: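 Forskolin 10 uM, 48 h prestim → test cmpd in DMSO (0.1% final), 48 h → medium MTBE extraction → LC-MS/MS quant of 17alpha-OH-progesterone. Bidirectional fit vs DMSO; no MTT-based MTC filtering.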
# [8] = CEETOX_H295R_ANDR_noMTC: CeeTox H295R High-throughput Steroidogenesis Assay for Androstenedione (ANDR), maximum tolerated concentration (MTC) filtered results only (AID 2283915; active means hit-call score of the fitted dose curve at least 0.9, where 1 is the maximum; inactive means score below 0.9); settings: actives raise or lower the signal
# Summary of the method: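 H295R cells, passage 10 or below, prestimulated 48 h with 10 uM forskolin, then exposed 48 h to chemical in 0.1% DMSO. Medium androstenedione extracted with MTBE, quantified by HPLC-MS/MS; concentrations not MTC-filtered; bidirectional fit versus DMSO.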
# [9] = CEETOX_H295R_PROG_noMTC: CeeTox H295R High-throughput Steroidogenesis Assay for Progesterone (PROG), maximum tolerated concentration (MTC) filtered results only (AID 2283920; active means hit-call score of the fitted dose curve at least 0.9, where 1 is the maximum; inactive means score below 0.9); settings: actives raise or lower the signal
# Summary of the method: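 H295R cells; forskolin 10 uM x 48 h prestim; test cpd 48 h, 0.1% DMSO final; media progesterone via LC-MS/MS; bidirectional fit vs DMSO; no MTT-based MTC filter applied.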
# [10] = CEETOX_H295R_TESTO_noMTC: CeeTox H295R High-throughput Steroidogenesis Assay for Testosterone (TESTO), maximum tolerated concentration (MTC) filtered results only (AID 2283924; active means hit-call score of the fitted dose curve at least 0.9, where 1 is the maximum; inactive means score below 0.9); settings: actives raise or lower the signal
# Summary of the method: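 H295R cells prestimulated 48 h with 10 uM forskolin, then exposed 48 h to chemicals in 0.1% DMSO final. Testosterone in medium quantified by MTBE extraction and HPLC-MS/MS; bidirectional fit versus DMSO, concentrations […] filtered by MTT-based maximum tolerated concentration.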
# [11] = ATG_XTT_Cytotoxicity_XSP2: Cytotoxicity Assessment in the Attagene TRANS-FACTORIAL Multi-Species (XSP2) HepG2 Assay (AID 2283837)
# Summary of the method: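 HepG2 cells, transiently transfected with multiple reporter constructs, exposed to chemical for 24 h. Cell number assessed with XTT fluorescence read-out; loss of signal fitted relative to DMSO.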
# [12] = target: PGR (gene 5241) (UniProt P06401); assay: TOX21_PR_BLA_Followup_Agonist_ratio: Tox21 HEK293 Progesterone Receptor (PR) Agonism Beta-lactamase Follow-Up Assay, Ratio (AID 2283933)
# Summary of the method: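 Agonist-mode follow-up in HEK293T cells carrying a UAS-driven beta-lactamase reporter, grown in 2% charcoal-stripped serum. Compounds act for 16 hr; activity is the ch2/ch1 cleavage ratio, with same-well CellTiter-Glo viability run in parallel.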
# [13] = target: PGR (gene 5241) (UniProt P06401); assay: TOX21_PR_BLA_Followup_Antagonist_ratio: Tox21 HEK293 Progesterone Receptor (PR) Antagonism Beta-lactamase Follow-Up Assay, Ratio (AID 2283934);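 further: PR-UAS-bla HEK293T cells stimulated with 1 nM R5020 agonist for 16 hr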
# Summary of the method: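 Antagonist mode used 1 nM R5020 (final) as agonist on a beta-lactamase reporter line in HEK293T cells. Activity was taken from the substrate cleavage ratio after 16 hr exposure.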
# [14] = TOX21_PR_BLA_Followup_Agonist_viability: Viability Assessment in the Tox21 HEK293 Progesterone Receptor (PR) Agonism Beta-lactamase Follow-Up Assay (AID 2283935);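 further: signal loss means lower viability so actives are cytotoxic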
# Summary of the method: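 Multiplexed viability counter-screen: ATP-coupled luciferase signal measured after 30 min at room temperature, following 16 hr compound treatment of PR-UAS-bla HEK293T cells grown in charcoal-stripped serum.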
# [15] = TOX21_PR_BLA_Followup_Antagonist_viability: Viability Assessment in the Tox21 HEK293 Progesterone Receptor (PR) Antagonism Beta-lactamase Follow-Up Assay (AID 2283936);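 further: hits lower the luminescence signal meaning cytotoxicity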
# Summary of the method: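 PR-UAS-bla HEK293T cells (3,000/well, 2% charcoal-stripped FBS) given compound plus R5020 agonist, 16 h at 37C. CellTiter-Glo added after bla read, 30 min at room temperature; luminescence loss indicates cytotoxicity.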
# [16] = target: PGR (gene 5241) (UniProt P06401); assay: TOX21_PR_LUC_Followup_Agonist: Tox21 HEK293 Progesterone Receptor (PR) Agonism Luciferase Follow-Up Assay (AID 2283937; active means hit-call score of the fitted dose curve at least 0.9, where 1 is the maximum; inactive means score below 0.9)
# Summary of the method: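 Agonist mode: reporter cells carrying PR-A and luciferase are treated 16 h with test compounds at 37C. Luciferase induction is measured by luminescence and fitted upward against DMSO.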
# [17] = target: PGR (gene 5241) (UniProt P06401); assay: TOX21_PR_LUC_Followup_Antagonist: Tox21 HEK293 Progesterone Receptor (PR) Antagonism Luciferase Follow-Up Assay (AID 2283938);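 further: curve fitted upward as signal gain over DMSO baseline despite antagonist label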
# Summary of the method: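 Luminescence from ONE-Glo was measured 30 min after reagent addition, following 16 h exposure of HEK293-PR-A-luc cells (3,000/well, plated 5 h earlier) to DMSO-dissolved compounds at 37C; DMSO served as baseline.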
# [18] = TOX21_PR_LUC_Followup_Antagonist_viability: Viability Assessment in the Tox21 HEK293 Progesterone Receptor (PR) Antagonism Luciferase Follow-Up Assay (AID 2283940)
# Summary of the method: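 Cellular ATP, measured with luciferase-coupled CellTiter-Glo, served as the viability endpoint after HEK293-PR-A-luc cells were exposed to test compounds for 16 h at 37C.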
# [19] = TOX21_PR_LUC_Followup_Agonist_viability: Viability Assessment in the Tox21 HEK293 Progesterone Receptor (PR) Agonism Luciferase Follow-Up Assay (AID 2283941);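 further: loss of signal means cytotoxicity so actives lower viability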
# Summary of the method: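 Luminescent ATP quantitation (CellTiter-Glo) serves as the read-out; a drop flags cytotoxic compounds. Cells are HEK293-PR-A-luc grown in 10% charcoal-stripped FBS, plated 3,000/well, and exposed to compound for 16 h.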
# frog Thyroid hormone Receptor alpha (TRa), thra-a (gene 397942), sequence (P15204 whole entry, looked up, the tested form may be a part): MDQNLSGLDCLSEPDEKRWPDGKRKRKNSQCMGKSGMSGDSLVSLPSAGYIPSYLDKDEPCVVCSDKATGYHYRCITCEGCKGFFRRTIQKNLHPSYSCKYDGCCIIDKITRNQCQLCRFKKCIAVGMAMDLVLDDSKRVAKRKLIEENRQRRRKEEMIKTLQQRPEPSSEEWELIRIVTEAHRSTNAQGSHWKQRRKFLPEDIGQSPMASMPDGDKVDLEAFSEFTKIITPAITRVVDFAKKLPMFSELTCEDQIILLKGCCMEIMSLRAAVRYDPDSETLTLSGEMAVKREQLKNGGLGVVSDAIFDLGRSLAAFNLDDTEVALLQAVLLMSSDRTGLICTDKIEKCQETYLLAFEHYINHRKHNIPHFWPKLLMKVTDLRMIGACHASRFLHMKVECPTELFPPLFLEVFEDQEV
# human Thyroid hormone Receptor alpha (TRa), THRA (gene 7067), sequence (P10827 whole entry, looked up, the tested form may be a part): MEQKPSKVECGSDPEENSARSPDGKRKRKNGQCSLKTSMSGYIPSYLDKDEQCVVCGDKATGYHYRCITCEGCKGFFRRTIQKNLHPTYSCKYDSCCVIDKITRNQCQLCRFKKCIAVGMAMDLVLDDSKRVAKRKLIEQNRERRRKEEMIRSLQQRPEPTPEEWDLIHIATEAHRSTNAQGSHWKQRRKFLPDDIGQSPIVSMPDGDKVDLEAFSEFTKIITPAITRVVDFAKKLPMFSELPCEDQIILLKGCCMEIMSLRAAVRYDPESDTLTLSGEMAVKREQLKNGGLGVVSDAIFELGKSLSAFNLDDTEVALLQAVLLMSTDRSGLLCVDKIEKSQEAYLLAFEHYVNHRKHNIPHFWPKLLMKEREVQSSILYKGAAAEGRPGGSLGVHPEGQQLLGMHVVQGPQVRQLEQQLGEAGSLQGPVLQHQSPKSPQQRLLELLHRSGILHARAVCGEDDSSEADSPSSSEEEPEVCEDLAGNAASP
# PGR (gene 5241), sequence (P06401 whole entry, looked up): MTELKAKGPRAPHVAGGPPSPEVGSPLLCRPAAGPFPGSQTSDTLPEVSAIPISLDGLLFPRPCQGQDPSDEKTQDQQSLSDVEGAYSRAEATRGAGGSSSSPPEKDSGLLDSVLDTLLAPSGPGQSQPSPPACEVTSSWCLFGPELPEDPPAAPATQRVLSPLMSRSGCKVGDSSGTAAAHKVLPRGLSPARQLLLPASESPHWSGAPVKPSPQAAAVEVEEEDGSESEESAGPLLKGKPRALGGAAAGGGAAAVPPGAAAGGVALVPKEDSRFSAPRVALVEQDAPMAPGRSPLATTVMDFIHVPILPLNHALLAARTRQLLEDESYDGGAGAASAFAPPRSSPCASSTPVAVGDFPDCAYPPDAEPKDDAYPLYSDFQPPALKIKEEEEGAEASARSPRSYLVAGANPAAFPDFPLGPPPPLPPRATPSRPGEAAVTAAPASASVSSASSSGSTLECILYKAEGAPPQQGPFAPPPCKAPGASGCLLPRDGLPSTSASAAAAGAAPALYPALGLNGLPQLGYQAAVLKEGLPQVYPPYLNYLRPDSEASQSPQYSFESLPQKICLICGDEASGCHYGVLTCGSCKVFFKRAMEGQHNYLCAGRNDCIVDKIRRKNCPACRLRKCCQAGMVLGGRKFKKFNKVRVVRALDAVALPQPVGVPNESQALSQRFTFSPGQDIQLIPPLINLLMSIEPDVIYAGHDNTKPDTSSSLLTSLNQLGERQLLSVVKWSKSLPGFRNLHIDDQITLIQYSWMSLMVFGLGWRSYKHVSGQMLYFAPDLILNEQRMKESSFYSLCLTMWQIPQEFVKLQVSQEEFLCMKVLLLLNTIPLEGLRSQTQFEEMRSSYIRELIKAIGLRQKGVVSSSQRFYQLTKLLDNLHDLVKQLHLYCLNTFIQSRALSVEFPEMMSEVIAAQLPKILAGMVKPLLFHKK
# human Thyroid hormone Receptor beta (TRb), THRB (gene 7068), sequence (P10828 whole entry, looked up, the tested form may be a part): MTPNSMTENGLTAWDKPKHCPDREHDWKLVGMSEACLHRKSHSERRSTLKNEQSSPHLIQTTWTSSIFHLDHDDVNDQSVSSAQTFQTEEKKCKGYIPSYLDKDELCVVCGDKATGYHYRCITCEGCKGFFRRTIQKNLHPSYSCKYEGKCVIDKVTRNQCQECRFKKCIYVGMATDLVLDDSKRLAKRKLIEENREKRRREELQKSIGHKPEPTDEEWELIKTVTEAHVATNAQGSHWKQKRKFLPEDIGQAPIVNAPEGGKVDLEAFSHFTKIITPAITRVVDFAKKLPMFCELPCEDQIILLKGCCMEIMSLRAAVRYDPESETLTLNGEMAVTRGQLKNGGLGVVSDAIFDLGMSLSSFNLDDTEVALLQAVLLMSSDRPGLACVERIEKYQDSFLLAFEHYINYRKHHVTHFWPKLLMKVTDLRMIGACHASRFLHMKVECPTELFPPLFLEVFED
compound,measurement,setting,value
CCOP(=S)(Oc1cnc(C(C)(C)C)nc1)OC(C)C (stereo not drawn),outcome,[1],inactive
same,outcome,[2],inactive
FC(F)C(F)(F)OCC(Cn1cncn1)c1ccc(Cl)cc1Cl (stereo not drawn),outcome,[1],inactive
same,outcome,[2],inactive
C#CC(C)(C)NC(=O)c1cc(Cl)cc(Cl)c1,outcome,[3],inactive
same,AC50,[4],26.8 µM (active)
same,outcome,[5],inactive
CCCCN(CC)c1c([N+](=O)[O-])cc(C(F)(F)F)cc1[N+](=O)[O-],outcome,[1],inactive
same,outcome,[2],inactive
CCOP(=S)(OCC)SCCSCC,outcome,[1],inactive
same,outcome,[2],inactive
CCOP(=S)(OCC)Oc1ccc2c(C)c(Cl)c(=O)oc2c1,outcome,[3],inactive
same,outcome,[4],inactive
same,outcome,[5],inactive
same,AC50,[1],9.92 µM (active)
same,AC50,[2],27.7 µM (active)
CCOC(=O)COc1cc(-c2nn(C)c(OC(F)F)c2Cl)c(F)cc1Cl,outcome,[1],inactive
same,outcome,[2],inactive
CCc1cccc(C)c1N(C(=O)CCl)C(C)COC (stereo not drawn),outcome,[4],inactive
C#CCC1=C(C)C(OC(=O)C2C(C=C(C)C)C2(C)C)CC1=O (stereo not drawn),outcome,[3],inactive
same,outcome,[4],inactive
same,outcome,[5],inactive
same,AC50,[1],47.5 µM (active)
same,outcome,[2],inactive
CCOP(=S)(OCC)OC(Cl)C(Cl)(Cl)Cl (stereo not drawn),outcome,[1],inactive
same,outcome,[2],inactive
CC[C@H](C)[C@H]1O[C@]2(C=C[C@@H]1C)C[C@@H]1C[C@@H](C/C=C(\C)[C@@H](O[C@H]3C[C@H](OC)[C@@H](O[C@H]4C[C@H](OC)[C@@H](NC)[C@H](C)O4)[C@H](C)O3)[C@@H](C)/C=C/C=C3\CO[C@@H]4[C@H](O)C(C)=C[C@@H](C(=O)O1)[C@]34O)O2,AC50,[1],13.3 µM (active)
same,AC50,[2],23 µM (active)
CCCCOC(=O)c1ccccc1C(=O)O,outcome,[6],inactive
same,outcome,[7],inactive
same,outcome,[8],inactive
same,outcome,[9],inactive
same,outcome,[10],inactive
C=C(C)[C@H]1Cc2c(ccc3c2O[C@@H]2COc4cc(OC)c(OC)cc4[C@@H]2C3=O)O1,AC50,[1],0.0708 µM (active)
same,outcome,[2],inactive
COc1cccc(C(=O)NN(C(=O)c2cc(C)cc(C)c2)C(C)(C)C)c1C,AC50,[1],15.8 µM (active)
same,outcome,[2],inactive
CC(C)N(C(=O)SCC(Cl)=C(Cl)Cl)C(C)C,AC50,[1],21.1 µM (active)
same,AC50,[2],39.8 µM (active)
CCOP(=O)(NC(C)C)Oc1ccc(SC)c(C)c1 (stereo not drawn),outcome,[11],inactive
same,outcome,[4],inactive
CCCSP(=O)(OCC)Oc1ccc(Br)cc1Cl (stereo not drawn),outcome,[1],inactive
same,outcome,[2],inactive
CSC1=N[C@@](C)(c2ccccc2)C(=O)N1Nc1ccccc1,outcome,[1],inactive
same,outcome,[2],inactive
CC(COc1ccc(Oc2ccccc2)cc1)Oc1ccccn1 (stereo not drawn),outcome,[1],inactive
same,outcome,[2],inactive
C[Si](Cn1cncn1)(c1ccc(F)cc1)c1ccc(F)cc1,outcome,[1],inactive
same,outcome,[2],inactive
CCC(=O)Nc1ccc(Cl)c(Cl)c1,outcome,[11],inactive
same,AC50,[3],165 µM (active)
same,outcome,[3],inactive
same,outcome,[4],inactive
same,outcome,[5],inactive
same,outcome,[1],inactive
same,outcome,[2],inactive
same,outcome,[12],inactive
same,outcome,[13],inactive
same,outcome,[14],inactive
same,outcome,[15],inactive
same,outcome,[16],inactive
same,outcome,[17],inactive
same,outcome,[18],inactive
same,outcome,[19],inactive
CCOP(=S)(OCC)Oc1ccc([N+](=O)[O-])cc1,outcome,[1],inactive
same,outcome,[2],inactive
same,AC50,[13],3.78 µM (active)
same,outcome,[14],inactive
same,outcome,[15],inactive
same,AC50,[17],4.86 µM (active)
same,outcome,[18],inactive
CCCOCC(=Nc1ccc(Cl)cc1C(F)(F)F)n1ccnc1,AC50,[1],29 µM (active)
same,AC50,[2],38.1 µM (active)
